Bioassay records from PubChem.
ALOX12 inh – inhibitors of human 12S-lipoxygenase ALOX12 | purified 12hLO, xylenol orange hydroperoxide absorbance | 580,000 compounds, 1.1% hits | P18054 | Potency, µM (titrated, usually from 108 µM), for the others: top-dose activity change, negative = inhibition, actives largely listed as inhibitors; note: potency is the fitted concentration of half-maximal effect
Target sequence (P18054 whole entry, looked up): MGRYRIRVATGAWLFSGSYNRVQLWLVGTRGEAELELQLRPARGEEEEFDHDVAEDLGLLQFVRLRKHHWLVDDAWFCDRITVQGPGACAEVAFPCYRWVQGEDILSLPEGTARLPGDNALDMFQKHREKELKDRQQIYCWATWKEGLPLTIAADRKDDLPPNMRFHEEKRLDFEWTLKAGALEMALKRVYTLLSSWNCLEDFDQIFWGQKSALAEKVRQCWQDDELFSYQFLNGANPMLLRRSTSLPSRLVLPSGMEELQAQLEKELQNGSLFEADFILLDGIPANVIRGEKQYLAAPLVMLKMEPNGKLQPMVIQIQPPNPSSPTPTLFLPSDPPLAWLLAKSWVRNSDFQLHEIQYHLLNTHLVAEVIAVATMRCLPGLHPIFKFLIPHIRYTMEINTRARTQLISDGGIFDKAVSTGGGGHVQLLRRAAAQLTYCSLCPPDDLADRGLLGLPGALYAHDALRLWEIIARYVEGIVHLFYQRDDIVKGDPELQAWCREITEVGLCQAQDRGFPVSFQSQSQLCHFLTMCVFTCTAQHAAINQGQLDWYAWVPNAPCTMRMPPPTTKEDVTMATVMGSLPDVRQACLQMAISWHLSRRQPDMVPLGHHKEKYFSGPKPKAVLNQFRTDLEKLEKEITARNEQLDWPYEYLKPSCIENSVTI
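Purified human 12hLO at 150 nM in 25 mM Hepes, 0.01% Triton X-100, pH 7.0, preincubated 15 min at room temperature with compound. Reaction started with 40 uM arachidonic acid, 30 min at room temperature. Hydroperoxide measured by Fe-xylenol orange, 573/405 nm absorbance ratio.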
HT1080NT lethal – kills 2HG-producing HT-1080-NT fibrosarcoma cells; 360,000 compounds, 1.6% hits; Potency, µM (series often up to 46.1 µM), without a hit: top-dose activity, negative = less viability, most hits filed as cytotoxic; HT-1080-NT fibrosarcoma viability, CellTiter-Glo ATP luminescence, 48 h; AID 686970;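 note: NT is the 2HG producing partner of a matched IDH1 knockdown line; potency is the fitted concentration of half-maximal effect; 0% = DMSO-treated cells and -100% = media-only wells without cells; nearly all actives have a fitted effect of over 55% in size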
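Toxicity toward the 2HG-producing NT line was scored as %Activity, normalised to DMSO and no-cell wells, from CellTiter-Glo luminescence after 48 hours' treatment.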
TDP1 cell CPT – DT40-hTDP1 cell growth loss with CPT; chicken DT40 Tdp1-/-;hTDP1 cells + 20 nM CPT, ATP luminescence, 48 h; Potency, µM (highest dose often 46.2 µM), inactives show top-dose activity change, negative = growth inhibition, most hits filed as inhibitors; 420,000 compounds, 12% hits; AID 686979; note: potency is the fitted concentration of half-maximal effect; nearly all actives have a fitted effect of over 55% in size
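Chicken DT40 Tdp1-/- cells complemented with human TDP1, 400 cells/well, exposed to compounds plus 20 nM camptothecin for at least 48 h at 37 C; viability read as ATP content by CellTiter-Glo luminescence.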
HT1080 IDH1KD tx – kills HT-1080 cells with IDH1 knockdown; HT-1080 IDH1 knockdown viability, ATP luminescence, 48 h; Potency, µM (highest dose often 46.1 µM), without a hit: top-dose activity, negative = toxicity, usual class: cytotoxic; AID 686971; 360,000 compounds, 2% hits;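 note: potency is the fitted concentration of half-maximal effect; 0% = DMSO wells and -100% = cell-free medium wells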
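Cytotoxicity counter-line: IDH1KD HT-1080, 48 h, CellTiter-Glo. Curves classed by r2, magnitude and activity.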
IL1B secr inh – inhibitors of inflammasome signaling (IL-1 beta secretion); THP-1 LPS/ATP IL-1B secretion, AlphaLISA, 16 h; active compounds read low; activity change, % at 57.5 µM; 360,000 compounds, 4.7% hits; in the data active = activity change below about -50%; inconclusive = mostly about -30% to -49%
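THP-1 cells pretreated 1 hr with compounds (up to 57.5 uM final), then stimulated with LPS (250 ng/mL final) plus ATP (1.25 mM final); secreted IL-1B measured by AlphaLISA after 16 hr, decreased signal indicating inhibition.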
TDP1 cell noCPT – qHTS for Inhibitors of human tyrosyl-DNA phosphodiesterase 1 (TDP1): qHTS in cells in absence of CPT; DT40 Tdp1-/- hTDP1 cells, no CPT, ATP luminescence, 48 h; Potency, µM (series often up to 46.2 µM), for the others: at the highest dose activity change, negative = growth inhibition, hits mostly inhibitors; 420,000 compounds, 15% hits; AID 686978, 2013; note: potency is the fitted concentration of half-maximal effect; nearly all actives have a fitted effect of over 55% in size
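Chicken DT40 Tdp1-/- cells complemented with human TDP1, screened without camptothecin (DMSO vehicle only), 400 cells/well. Compounds pin-transferred, cells incubated at 37 °C for at least 48 hr. Growth read as ATP-dependent luminescence (CellTiter-Glo, 30 min at RT).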
An asterisk follows results filed as active; u = inconclusive; x = not tested or not shown; [ ] = remark or other dose. This is one part of a sample in which hits are shown more often than they occur. Unless noted, calls come from the whole dose curve; as a rule, active = well fitted curve in the direction sought with a large enough effect; inconclusive = small, poorly fitted or top-dose-only effect, or another doubt; inactive = no such curve, though single readings can be large; an effect the other way counts as inactive or inconclusive. Unless noted, % is set by controls: 0 for no effect and ±100 for the full control effect.

SMILES	ALOX12 inh	HT1080NT lethal	TDP1 cell CPT	HT1080 IDH1KD tx	IL1B secr inh	TDP1 cell noCPT
NC(CSC(c1ccccc1)(c1ccccc1)c1ccc2c(c1)OCO2)C(=O)O (stereo not drawn)	12.6µM*	11.6µM*	u	18.4µM*	17.8	7.31µM*
CC1(C(=O)NCC2CC2)Cc2c(-c3ccccc3)ccnc2O1 (stereo not drawn)	-1.5%	-20.6%	9.2µM*	-24.2%	44.6	13µM*
COC[C@@H]1CN(C(=O)Cc2cccc(OC)c2)C[C@H]1c1ccccn1	42.7%	x	x	x	x	x
CCC1CCc2c(sc(NC(=O)c3cccc4ccccc34)c2C#N)C1 (stereo not drawn)	60.1%	x	x	x	x	x
Cc1ccn2c(NC(=O)C(C)(C)Oc3ccc(Cl)cc3)c(-c3cccs3)nc2c1	-17.2%	u	u	u	u	18.4µM*
CC12CC(NC(=O)N1c1cccc(C(=O)NCc3ccc4c(c3)OCO4)c1)c1cc(Cl)ccc1O2 (stereo not drawn)	u	u	18.4µM*	u	u	18.4µM*
COc1ccc(C2=NCCn3nc4ccccc4c32)cc1	-15.2%	-6.7%	-16.0%	u	18.0	-15.4%
COc1cc(C#N)ccc1OCc1ccc(OC)c(OC)c1Br	-2.6%	x	x	x	x	x
C#CCOCCOCCOCCNc1nc(N2CCOCC2)nc(N2CCN(C(=O)CCCCCCCCCCNC(=O)[C@@H](CCC(=O)O)n3cc(CCCCCN)nn3)CC2)n1	u	8.1%	2.5%	15.5%	12.9	13.0%
O=C(NCc1cccc(F)c1)c1cccc(NC(=O)c2nsc3ccccc23)c1	0.1%	x	23.1µM*	x	x	23.1µM*
CCCCCCOC(=O)CCCCC	15.9%[176 µM]	x	x	x	x	x
O=C(COC(=O)Cc1n[nH]c(=O)c2ccccc12)NNC(=O)c1ccc(Cl)cc1	162.7%	-11.1%	20.6µM*	-16.6%	12.3	23.1µM*
CCN(CC)c1ccc(/C=C/c2c(C)cnc3ccccc23)cc1	x	x	u	x	x	11.2µM*
COc1ccc(Nc2nnc(SCC(=O)NC(=O)Nc3ccc4c(c3)OCCO4)s2)cc1	-15.9%	9.5%	u	6.5%	71.4	16.4µM*
CCOCCn1c(N2CCN(Cc3ccc(C)cc3)CC2)nc2c1c(=O)[nH]c(=O)n2C	29.2%	x	x	x	x	x
CCN1CCN(CCCN(Cc2ccco2)C(=S)Nc2ccc(Cl)c(C)c2)CC1	-12.4%	-23.3%	-15.5%	-16.5%	-13.0	u
Cc1ccc2nc(SCC(=O)Nc3ccccc3C(=O)Nc3ccc4c(c3)OCO4)[nH]c2c1	1.8%	x	x	x	x	x
Cc1cc(NCC(=O)Nc2ccc(C)c(S(=O)(=O)N3CCOCC3)c2)ccc1Br	25.7%	-24.3%	u	-4.0%	-4.4	18.4µM*
CCN(c1ccccc1)S(=O)(=O)c1cc2c3c(c1)C(C)C(=O)N3CCC2 (stereo not drawn)	u	-2.0%	18.4µM*	2.7%	8.2	16.4µM*
CC(C)OC(=O)c1cccc(NC(=O)c2ccccc2)c1	0.0%	-2.9%	13µM*	-6.3%	-3.4	13µM*
N#CC1=C(N)n2c(s/c(=C\c3cccs3)c2=O)=C(C#N)C1c1cccs1 (stereo not drawn)	u	0.5%	-21.3%	-0.7%	36.9	u
C/C(=N\NC(N)=S)C(=O)O	19.9%	x	x	x	x	x
C(=Nc1cnc2ccccc2c1)c1ccnc2ccccc12	x	x	2.82µM*	x	x	2.82µM*
CCCOC(=O)c1ccc(Oc2c(C)oc3cc(OC(=O)N4CCOCC4)ccc3c2=O)cc1	-12.2%	x	x	x	x	x
Cc1cc(/C=C2\SC(=O)N(C)C2=O)c(C)n1-c1ccc(O)cc1	u	2.5%	u	-5.3%	5.7	20.6µM*
Nc1nccnc1C(=O)NCCc1ccccc1C(F)(F)F	-1.0%	x	x	x	x	x
c1ccc(CC2CCN(c3nnnn3-c3ccccc3)CC2)cc1	-18.9%	-4.9%	-16.2%	-2.2%	-18.2	-29.7%
COCCCNC(=O)c1ccc(-c2nc(CS(=O)(=O)c3ccc(C)cc3)c(C)o2)cc1	-5.2%	x	u	x	x	16.4µM*
